This is an account of results in paper PMC11062922 (Nature Chemical Biology, 2023).

One assay relates to AKT2. On the set-up: species or system human, MV4-11 + K-562 + COLO205 + SK-N-BE2 + OVCAR-8. The conditions noted are these: read-out: apparent Kd; compound concentrations:100 nM and 1000 nM (sheet 'Samples'); n = 1.
Another assay has as its system CDK16. Also noted: species or system human, MV4-11 + K-562 + COLO205 + SK-N-BE2 + OVCAR-8. As to conditions: read-out: apparent Kd; compound concentrations:100 nM and 1000 nM (sheet 'Samples'); n = 1.
In the next assay the test system is CDK17. Also noted: species or system human, MV4-11 + K-562 + COLO205 + SK-N-BE2 + OVCAR-8. As to conditions: read-out: apparent Kd; compound concentrations:100 nM and 1000 nM (sheet 'Samples'); n = 1.
For the next assay, the system named is CDKL5. On the set-up: species or system human, MV4-11 + K-562 + COLO205 + SK-N-BE2 + OVCAR-8. The conditions noted are these: read-out: apparent Kd; compound concentrations:100 nM and 1000 nM (sheet 'Samples'); n = 1.
Another assay has as its system T1, DJA1.
T1 construct: gene DNAJA1
Also noted: species or system human, MV4-11 + K-562 + COLO205 + SK-N-BE2 + OVCAR-8. The conditions noted are these: read-out: apparent Kd; compound concentrations:100 nM and 1000 nM (sheet 'Samples'); n = 1.

In a further assay the test system is GSK3A. Also noted: species or system human, MV4-11 + K-562 + COLO205 + SK-N-BE2 + OVCAR-8. The conditions noted are these: read-out: apparent Kd; compound concentrations:100 nM and 1000 nM (sheet 'Samples'); n = 1.
In another assay the test system is GSK3B. Also noted: species or system human, MV4-11 + K-562 + COLO205 + SK-N-BE2 + OVCAR-8. The conditions noted are these: read-out: apparent Kd; compound concentrations:100 nM and 1000 nM (sheet 'Samples'); n = 1.
The next assay concerns JAK2. On the set-up: species or system human, MV4-11 + K-562 + COLO205 + SK-N-BE2 + OVCAR-8. The conditions noted are these: read-out: apparent Kd; compound concentrations:100 nM and 1000 nM (sheet 'Samples'); n = 1.
The test system of a further assay is MAPK14. Also noted: species or system human, MV4-11 + K-562 + COLO205 + SK-N-BE2 + OVCAR-8. The conditions noted are these: read-out: apparent Kd; compound concentrations:100 nM and 1000 nM (sheet 'Samples'); n = 1.
In the next assay the test system is PIK3CA. Also noted: species or system human, MV4-11 + K-562 + COLO205 + SK-N-BE2 + OVCAR-8. As to conditions: read-out: apparent Kd; compound concentrations:100 nM and 1000 nM (sheet 'Samples'); n = 1.
The next assay has as its system PIK3CD. On the set-up: species or system human, MV4-11 + K-562 + COLO205 + SK-N-BE2 + OVCAR-8. As to conditions: read-out: apparent Kd; compound concentrations:100 nM and 1000 nM (sheet 'Samples'); n = 1.
For a further assay, the system named is RPS6KA6. Also noted: species or system human, MV4-11 + K-562 + COLO205 + SK-N-BE2 + OVCAR-8. As to conditions: read-out: apparent Kd; compound concentrations:100 nM and 1000 nM (sheet 'Samples'); n = 1.
The test system of a further assay is AIFM1. Also noted: species or system human, MV4-11 + K-562 + COLO205 + SK-N-BE2 + OVCAR-8. As to conditions: read-out: apparent Kd; compound concentrations: 100 nM and 1000 nM (sheet 'Samples'), CATDS: 7.0265848272952805E-2; n = 1.
A further assay relates to CLK1. On the set-up: species or system human, MV4-11 + K-562 + COLO205 + SK-N-BE2 + OVCAR-8. The conditions noted are these: read-out: apparent Kd; compound concentrations: 100 nM and 1000 nM (sheet 'Samples'), CATDS: 0.104887627590219; n = 1.
A further assay has as its system CLK4. Also noted: species or system human, MV4-11 + K-562 + COLO205 + SK-N-BE2 + OVCAR-8. The conditions noted are these: read-out: apparent Kd; compound concentrations: 100 nM and 1000 nM (sheet 'Samples'), CATDS: 9.5715512322220406E-2; n = 1.
In a further assay the test system is CSNK1G1. On the set-up: species or system human, MV4-11 + K-562 + COLO205 + SK-N-BE2 + OVCAR-8. The conditions noted are these: read-out: apparent Kd; compound concentrations: 100 nM and 1000 nM (sheet 'Samples'), CATDS: 5.5121042551324002E-2; n = 1.
For a further assay, the system named is DAPK3. Also noted: species or system human, MV4-11 + K-562 + COLO205 + SK-N-BE2 + OVCAR-8. The conditions noted are these: read-out: apparent Kd; compound concentrations: 100 nM and 1000 nM (sheet 'Samples'), CATDS: 8.3155449206082505E-2; n = 1.
A further assay relates to DCTPP1. Also noted: species or system human, MV4-11 + K-562 + COLO205 + SK-N-BE2 + OVCAR-8. As to conditions: read-out: apparent Kd; compound concentrations: 100 nM and 1000 nM (sheet 'Samples'), CATDS: 5.7600915047594299E-2; n = 1.
The subject of the next assay is FN3KRP. Also noted: species or system human, MV4-11 + K-562 + COLO205 + SK-N-BE2 + OVCAR-8. As to conditions: read-out: apparent Kd; compound concentrations: 100 nM and 1000 nM (sheet 'Samples'), CATDS: 6.5569795708597098E-2; n = 1.
In a further assay the test system is FN3K. On the set-up: species or system human, MV4-11 + K-562 + COLO205 + SK-N-BE2 + OVCAR-8. As to conditions: read-out: apparent Kd; compound concentrations: 100 nM and 1000 nM (sheet 'Samples'), CATDS: 6.57741887652563E-2; n = 1.
In the next assay the test system is MAPK3. Also noted: species or system human, MV4-11 + K-562 + COLO205 + SK-N-BE2 + OVCAR-8. The conditions noted are these: read-out: apparent Kd; compound concentrations: 100 nM and 1000 nM (sheet 'Samples'), CATDS: 8.8800747421998102E-2; n = 1.
The test system of another assay is NEK2. On the set-up: species or system human, MV4-11 + K-562 + COLO205 + SK-N-BE2 + OVCAR-8. The conditions noted are these: read-out: apparent Kd; compound concentrations: 100 nM and 1000 nM (sheet 'Samples'), CATDS: 7.0168858397625197E-2; n = 1.
The subject of another assay is PBK. On the set-up: species or system human, MV4-11 + K-562 + COLO205 + SK-N-BE2 + OVCAR-8. As to conditions: read-out: apparent Kd; compound concentrations: 100 nM and 1000 nM (sheet 'Samples'), CATDS: 7.2795732103844296E-2; n = 1.
The target of the next assay is Q6ZSR9 (human, UniProt Q6ZSR9). Also noted: species or system MV4-11 + K-562 + COLO205 + SK-N-BE2 + OVCAR-8. The conditions noted are these: read-out: apparent Kd; compound concentrations: 100 nM and 1000 nM (sheet 'Samples'), CATDS: 6.3978551473772294E-2; n = 1.
Chain of Q6ZSR9 (Q6ZSR9 whole entry, looked up): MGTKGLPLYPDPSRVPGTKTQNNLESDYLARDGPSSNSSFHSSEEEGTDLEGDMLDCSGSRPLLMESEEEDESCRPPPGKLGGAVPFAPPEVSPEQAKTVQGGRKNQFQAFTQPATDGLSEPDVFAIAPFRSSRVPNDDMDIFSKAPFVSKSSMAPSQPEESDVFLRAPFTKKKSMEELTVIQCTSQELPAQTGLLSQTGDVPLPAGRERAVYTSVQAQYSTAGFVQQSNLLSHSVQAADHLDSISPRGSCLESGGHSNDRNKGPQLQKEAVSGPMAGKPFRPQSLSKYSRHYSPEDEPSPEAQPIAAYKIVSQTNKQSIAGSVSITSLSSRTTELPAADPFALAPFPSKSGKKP
The subject of another assay is RABL3. On the set-up: species or system human, MV4-11 + K-562 + COLO205 + SK-N-BE2 + OVCAR-8. As to conditions: read-out: apparent Kd; compound concentrations: 100 nM and 1000 nM (sheet 'Samples'), CATDS: 7.0827671495760899E-2; n = 1.
The test system of a further assay is TESK1. On the set-up: species or system human, MV4-11 + K-562 + COLO205 + SK-N-BE2 + OVCAR-8. The conditions noted are these: read-out: apparent Kd; compound concentrations: 100 nM and 1000 nM (sheet 'Samples'), CATDS: 6.7543584282145103E-2; n = 1.

`CN1CCC(C(=O)Nc2n[nH]c3nnc(-c4ccccc4)cc23)CC1.Cl` [SB-678557-A]: the potency estimated from few doses is 2390 nM in the assay with AKT2; 1070 nM in the assay with CDK16; 1910 nM in the assay with CDK17; 75.2 nM in the assay with CDKL5; 1840 nM in the assay on DJA1; 3.32 nM in the assay on GSK3A. Moreover, the potency estimated from few doses with GSK3B was 8.23 nM; in the assay with JAK2, 721 nM; in the assay on MAPK14, 1690 nM; in the assay with PIK3CA, 183 nM; in the assay with PIK3CD, 173 nM; in the assay on RPS6KA6 it was 1150 nM.

With `O=C1N=C(NCCc2ccc(F)cc2)S/C1=C\c1ccc2ncccc2c1` [RO4508340-000], the potency estimated from few doses in the assay with AIFM1 is 1310 nM; with CLK1, 643 nM; with CLK4 it was 744 nM; in the assay with CSNK1G1 it was 2380 nM; with DAPK3, 948 nM; in the assay with DCTPP1, 2100 nM. Besides, the potency estimated from few doses in the assay with FN3KRP was 1530 nM; with FN3K, 1520 nM; in the assay with MAPK3 it was 844 nM; in the assay on NEK2, 1320 nM; in the assay on PBK, 1220 nM; with Q6ZSR9, 1620 nM. Further, the values for the potency estimated from few doses in the assay on RABL3 and in the assay with TESK1 were 1290 nM and 1430 nM, respectively.
